The sample as a whole holds a higher share of hits than the screen did.
DAT uptake mod: changed hDAT dopamine uptake under cocaine IC80, either direction, primary screen, cocaine antagonist project, cell-based, LLC-PK1 hDAT, [14C]-dopamine uptake, MLSMR | LLC-PK1 hDAT cells, [14C]-dopamine uptake with cocaine IC80; actives deviate in either direction | B-score at 10 µM | 110,000 compounds, 1.3% hits | AID 449768, 2010;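 active means Z score or B-score, a plate-position-corrected score, falls beyond the plate's 99.7% confidence bounds, in either direction; inactive means both scores lie inside the 99.7% bounds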;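 further: scored against the spread of the other compound wells on the same plate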
D1 allo mod: D1 CRE-luciferase signal change, two-sided – cell-based, HEK293 D1, dopamine EC30, D1 allosteric modulator project, primary screen; D(1A) dopamine receptor (Homo sapiens), P21728; dopamine EC30 potentiation; actives deviate in either direction; B-score at 10 µM; 58,000 compounds, 5.9% hits; AID 641, 2007;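 active means luminescence count or its row- and column-corrected plate score outside the 99.7% band of the plate's sample wells, on either side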
Target sequence (P21728 whole entry, looked up): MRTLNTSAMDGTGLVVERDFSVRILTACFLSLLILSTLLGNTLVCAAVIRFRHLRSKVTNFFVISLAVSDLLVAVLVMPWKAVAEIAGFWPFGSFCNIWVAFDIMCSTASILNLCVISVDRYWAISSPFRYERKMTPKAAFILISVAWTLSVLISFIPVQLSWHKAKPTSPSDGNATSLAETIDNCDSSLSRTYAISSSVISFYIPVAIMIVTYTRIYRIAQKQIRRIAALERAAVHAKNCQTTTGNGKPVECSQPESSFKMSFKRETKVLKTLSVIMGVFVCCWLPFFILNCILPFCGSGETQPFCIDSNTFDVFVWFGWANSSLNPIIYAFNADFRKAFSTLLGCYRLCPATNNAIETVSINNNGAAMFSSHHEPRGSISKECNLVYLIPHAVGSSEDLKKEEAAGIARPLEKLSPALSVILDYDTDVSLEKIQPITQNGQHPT
BAP1 block: inhibitors of BAP1 deubiquitinase, primary screen, biochemical, Ub-AMC fluorescence, kinetic; recombinant BAP1, Ub-AMC hydrolysis fluorescence kinetic; hits give low values; 72,000 compounds, 0.48% hits; calls only at 20 µM; AID 436, 2006;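 active means activity remaining at or below 50% of control, provided the compound also passes the data quality filters; inactive means the rest, including low values that fail the filters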;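 further: 100% = DMSO wells rate and 0% = substrate alone blank rate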
Starred values were filed as active, the others as inactive; i = inactive; . = not tested or not shown; + = active, no number.

SMILES	DAT uptake mod	D1 allo mod	BAP1 block
COc1cc2[nH]c(=O)n(CCCCCC(=O)NCCCN3CCCC3=O)c(=O)c2cc1OC	-0.17	-0.18	i
CCn1c(COc2ccccc2C)nnc1SCC(=O)CC(=O)Nc1ccccc1OC	3.1*	-0.64	i
O=C(CC1Sc2ccc(C(F)(F)F)cc2NC1=O)Nc1cccc(Cl)c1 (stereo not drawn)	.	.	i
COc1ccccc1NC(=O)CSc1nnc(C)n1CCc1ccccc1	-7.6*	-0.56	i
CCOc1ccc2cc(C(N)=O)c(=Nc3ccc(C(F)(F)F)cc3)oc2c1	.	.	i
Cc1cc2nc(-c3cccnc3SCC(=O)NCc3ccco3)[nH]c2cc1C	-1.5	-3.9*	.
Cc1ccc(C)c(OCC(O)CN2CCCCC2C)c1 (stereo not drawn)	0.41	-6*	i
CC(C)=CCC/C(C)=C/CC/C(C)=C/CSc1ccccc1C(=O)O	.	.	+
COCCn1nnnc1C(c1ccc(OC)cc1)N1CCN(c2ccccc2F)CC1 (stereo not drawn)	-0.017	0.011	i
O=c1oc2ccccc2c2nccnc12	0.32	-0.26	i
CC(C)n1c(SCC(=O)Nc2nc3ccccc3s2)nc2c1c(=O)n(C)c(=O)n2C	-0.5	.	.
CCc1ccc2oc(-c3cccc(NC(=O)c4ccccc4F)c3)nc2c1	.	.	i
Cc1nnc(NC(=O)C(C)C)s1	.	.	i
CCOC(=O)C(Cc1cc(C(C)=O)ccc1OCC)C(=O)OCC	1.1	0.46	i
O=S(=O)(NCc1ccco1)c1cccc2cccnc12	-0.093	-0.55	i
O=C(O)CCn1nnc(-c2cccs2)n1	0.49	0.1	i
CC1(C)Cc2c(sc3nc(SCC#N)n(C4CCCCC4)c(=O)c23)CO1	.	26*	i
Cc1ccc(S(=O)(=O)N2CCOCC2)cc1C(=O)O	-0.58	-0.31	i
CC(=O)n1cc([C@H]2C=C(C(=O)N3CCN(Cc4ccccc4)CC3)O[C@@H](OCCCCO)C2)c2ccccc21	2.9*	.	.
CC(=O)Oc1c2occc2cc2ccc(=O)oc12	0.0093	.	i
O=C1CCCN1Cc1cc(Cl)c2cccnc2c1O	.	.	i
CN1CCN(c2ccc(NC(=O)c3ccc4c(c3)OCO4)cc2)CC1	1.1	-5.1*	i
CCOC(=O)c1nnn(-c2nc(OC)nc(N3CCCCC3)n2)c1-c1ccccc1	2.4	.	.
Cc1c(NC(=O)c2ccc(F)cc2[N+](=O)[O-])c(=O)n(-c2ccccc2)n1C	.	.	i
CCOC(=O)c1c(NC(=O)C(C(C)C)N2C(=O)c3ccccc3C2=O)sc2c1CCC2 (stereo not drawn)	.	.	i
SMILES	DAT uptake mod	D1 allo mod	BAP1 block
CC=CCOC(=O)C1=C(C)NC(=O)NC1c1ccc(O)c(OC)c1 (stereo not drawn)	.	.	i
COC(=O)c1oc2ccccc2c1NC(=O)CN1CCCC1	-0.32	13*	i
COc1cccc(-n2nnc3c(=O)n(CC(=O)Nc4ccccc4C)cnc32)c1	0.28	.	.
Cc1ccc(OCCSc2nc3ccccc3n2CCO)c(C(C)C)c1	.	.	i
COc1cc([C@H]2[C@@H]3CCCC[C@]3(O)CCN2CC(=O)Nc2ccc(C)cc2)ccc1O	0.61	.	i
CC(C)(O)C12CC3CC(CC(C3)C1)C2	.	.	i
Cc1ccc(C(=O)COC(=O)c2ccc(F)cc2)cc1[N+](=O)[O-]	.	.	i
O=C1c2ccccc2C(=O)N1CCC(=O)N(C1CCCCC1)C1CCCCC1	.	.	i
CCC(=O)N1CCN(c2ccc(NC(=O)COc3ccccc3Cl)cc2)CC1	-0.032	.	.
COc1ccc(NC(=O)C23CC4CC(CC(C4)C2)C3)cc1OC	.	.	i
CCC(=O)n1nc(-c2ccccc2)nc1NCc1ccccc1	-0.24	0.58	i
CC1(C)Cc2c(sc3[nH]c(=S)n(Cc4ccccc4)c(=O)c23)CO1	1.5	.	.
O=C(c1cccc(Br)c1)N1CCN(C(=O)N2CCOCC2)CC1	-0.17	.	.
COc1ccc2nc(NC(=O)C3CCN(S(=O)(=O)c4cnc[nH]4)CC3)sc2c1	2*	-4.9*	i
CSC1=NC(=C2N=C(SC)c3ccccc32)c2ccccc21	.	.	i
N#Cc1ccc(C(c2nnnn2Cc2ccccc2)N2CCCC2)cc1 (stereo not drawn)	-9.3*	.	.
O=C(c1cccc(COc2ccc(Cl)cc2Cl)c1)N1CCN(c2ccccn2)CC1	0.75	-2.7	i
CSc1nc(N2CCOCC2)c2c(c1C#N)CC(C)(C)OC2	-0.13	.	.
Cc1cc(C)nc(SC2=CS(=O)(=O)c3ccccc32)n1	-7.7*	1.8	i
CC=CCOC(=O)C1=C(C)NC(=O)NC1c1ccc(CC)cc1 (stereo not drawn)	.	.	i
CCN(CC)c1ccc2cc(-c3nc4ccccc4[nH]3)c(=O)oc2c1	0.35	-3.6*	i
CCn1c(=O)c2cc(C(=O)N3CCN(C(=O)c4ccco4)CC3)sc2c2ccccc21	2	-1.3	+
CCOc1ccc2nc(NC(=O)C3CCN(S(=O)(=O)c4cnc[nH]4)CC3)sc2c1	1.2	0.55	i
Oc1ccc(N=Cc2c(O)ccc3ccccc23)cc1-c1nc2ccccc2s1	.	.	i
Cc1ccc(C2CC(=O)CC(c3ccccc3)S2)cc1 (stereo not drawn)	.	.	i
SMILES	DAT uptake mod	D1 allo mod	BAP1 block
CCCc1cc(=O)[nH]c(Nc2ccc(N3CCCCC3)cc2)n1	-1.6	0.75	i
COc1cc(OC)cc(C(=O)NC2CCN(CC(=O)Nc3cccc4ccccc34)CC2)c1	3.5*	.	.
CCOC(=O)c1c(-c2ccc(Br)cc2)csc1NC(=O)C#Cc1ccccc1	.	.	i
COc1ccc(-c2cn3c(C)c(C(=O)Nc4ccncc4)sc3n2)cc1	-0.28	-3.3*	i
Cc1ccc(C(=O)Nc2cc(N)ccc2N)cc1	.	.	i
CCOC(=O)CSc1nnc2c3ccccc3n(CC)c2n1	.	.	i
CNC(=O)c1c(C)nc(SCC(=O)NCc2ccc(OC)cc2)c(C#N)c1-c1ccco1	.	-2.9*	i
CCc1ccc(S(=O)(=O)NC(CC(=O)O)c2ccccc2)cc1 (stereo not drawn)	-0.7	-6.5*	i
C=CCn1c(SCc2cccnc2)nnc1-c1ccncc1	0.17	0.05	i
Cc1ccc(NC(=O)c2ccccc2F)nc1	0.016	-3*	i
O=C1CN(C(=O)c2ccc(N3CCCCC3)c([N+](=O)[O-])c2)c2ccccc2N1	.	.	i
CCCOc1ccc(C(=O)CCN2CCOCC2)cc1	.	.	i
COc1ccc(C2(C(=O)NC(C)C)CCCC2)cc1OC	-0.2	0.26	i
CCOc1ccc(C(=O)Nc2nc(-c3ccc(CC)cc3)cs2)cc1	.	.	i
CCO[C@H]1OC(C(=O)NCc2nc3ccccc3[nH]2)=C[C@@H](c2ccc3c(c2)OCO3)[C@@H]1CCCO	2.7*	.	.
CC1=Nn2c(nnc2-c2ccccc2F)SC1	-0.62	0.73	i
COc1ccc(C(=O)N2c3ccccc3C(N(C(C)=O)c3ccccc3)CC2C)cc1 (stereo not drawn)	.	.	i

Assay outcomes from PubChem.
